Results published in the supplement of paper PMC6763611.

Each molecule was assayed on Plasmodium falciparum NF54 (assay: growth inhibition relative to untreated control; higher = more inhibition). Conditions: 1 µM; MM + chorismate end-products (CM screening medium); 72 h.
Summary of the method: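 Two media were used: minimal RPMI, and minimal RPMI carrying the chorismate end-products folate, pABA, pHBA, tyrosine, phenylalanine and tryptophan at 2.2 μM, 7.3 μM, 7.3 μM, 111 μM and 90 μM for the first five. In these media, P. falciparum NF54 ring stages (1% hematocrit, 1% parasitemia, 100 μL/well) were exposed in dark 96-well half-area plates to a single 5 μM or 1 μM test-compound dose for 72 h at 37 °C. Growth inhibition was then assessed with SYBR Green against untreated wells, subtracting background from uninfected erythrocytes.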

SMILES	growth inhibition [%]
CNc1cc(C)nc(C2CN(C(=O)c3n[nH]c4ccccc34)CCO2)c1 (stereo not given)	16.4
C[C@H](c1ccc2c(c1)CCCC2)N(C)c1ncc2c(N)nc(N)nc2n1	8.99
COc1ccc(C(=N)N)cc1-c1cn(-c2ccc(C(=N)N)cc2)nn1	65.6
Cc1cc(C(=O)Nc2cnn(Cc3ccc(Cl)cc3Cl)c2)no1	80.3
Nc1cccnc1Nc1ccc(Cl)cc1	32
Nc1nccc2ccc(-c3ccc4nccn4c3)cc12	> 100
CCS(=O)(=O)N(Cc1ccco1)Cc1cc2ccc(C)cc2nc1O	44
Clc1ccc(CCNc2cc(-c3ccccc3)nc3ncnn23)cc1	< 0
CCN(CC)C(=O)N1CCN(C)CC1	31.7
CNc1snc(C)c1C(=O)NCCOc1ccc(OC)cc1	42.3
CS(=O)(=O)c1cccc(-c2cnc3[nH]cc(-c4ccc(CCC(=O)O)cc4)c3c2)c1	79
NC(=O)c1cc(-c2ccsc2)ccc1OCCOc1ccccc1	18.1
CO[C@H]1/C=C\O[C@@]2(C)Oc3c(C)c(O)c4c(O)c(/c(=C/NN5CCN(C)CC5)c(O)c4c3C2=O)=N\C(=O)/C(C)=C\C=C/[C@H](C)[C@H](O)[C@@H](C)[C@@H](O)[C@@H](C)[C@H](OC(C)=O)[C@@H]1C	35.5
CN1CCN(c2nccc3[nH]c(-c4cccc(F)c4)cc23)CC1	< 0
Nc1nc(N)c2c3c(sc2n1)CN(Cc1ccccc1)CC3	55.2
COc1cc2ncnc(NC3CCN(Cc4ccccc4)CC3)c2cc1OC	98.1
O=C(Nc1cccnc1)c1c(O)c2cccc3c2n(c1=O)CC3	6.17
Cc1nn(C(=O)Nc2cccc(C(F)(F)F)c2)c(C)c1Sc1ncccn1	0.416
Cc1nn(C)cc1C(C)Nc1nncc(-c2ccc(C(F)(F)F)cc2)n1 (stereo not given)	94.7
O=C(NC1=NCCS1)c1sc2cc(F)ccc2c1Cl	25.1
Cc1cc(NCC(C)C)c2[nH]nc(-c3ccccc3)c2n1	89.6

Same assay, conditions: 1 µM; minimal medium (MM); 72 h

SMILES	growth inhibition [%]
COc1cc(C2=NCCN2)cc2cc(-c3ccc(C4=NCCN4)cc3)oc12	> 100
O=C(Nc1nc(-c2ccccn2)cs1)C1CC1c1ccccc1F (stereo not given)	< 0
CCCn1c(NC(=O)c2ccc3ccccc3n2)nc2ccccc21	20.1
Cc1cc(Cl)c(S(=O)(=O)N2CCCC2)cc1OCC(=O)NC1CCCCC1	100
COc1cc(NC(=O)Cc2nn(C)c(=O)c3ccccc23)ccc1Cl	5.71
CC(C)(C)c1ccc(N[C@@H]2CCCC[C@H]2NC(=O)c2ccco2)cc1	20.6
CC(C)C(Oc1cccc2ccccc12)C(=O)O (stereo not given)	13.6
Cc1cc(OCC(=O)NCc2ccccc2)c2cc(Br)ccc2n1	3.05
FC(F)(F)c1cnc(Sc2nnc(-c3ccncc3)o2)c(Cl)c1	61.3
Cc1cc(NC(=O)c2ccc(Oc3ccc(Cl)cc3O)o2)no1	27.1
N#Cc1nc(-c2ccccc2F)oc1NCCc1ccccc1	< 0
Cc1nn2c(O)c3c(nc2c1-c1ccc(F)cc1)CCCC3	13.4
N#CCN(CCCCN1CCN(c2ccc(F)cc2)CC1)C(=O)OCc1ccccc1	7.66
CC(C)/N=c1\cc2n(-c3ccc(Cl)cc3)c3ccccc3nc-2cc1Nc1ccc(Cl)cc1	89.1
O=C(Nc1ccc(C(F)(F)F)c(C(F)(F)F)c1)c1cc(Cl)ccc1O	95
CC1=Nc2ccc(Cl)cc2C(O)(c2ccc(C)cc2)N1CCN1CCCCC1 (stereo not given)	> 100
CCC(NC(=O)c1ccccc1NC(=O)c1ccc(C)cc1)C(=O)OC (stereo not given)	96.2
COc1ccc(N(CCc2cccc(C)n2)C(=O)C2CCCCC2)cc1	36.2
CNc1cc(C)nc(C2CN(C(=O)c3n[nH]c4ccccc34)CCO2)c1 (stereo not given)	10.7
C[C@H](c1ccc2c(c1)CCCC2)N(C)c1ncc2c(N)nc(N)nc2n1	2.84

SMILES	growth inhibition [%]
COc1ccc(C(=N)N)cc1-c1cn(-c2ccc(C(=N)N)cc2)nn1	53.6
Cc1cc(C(=O)Nc2cnn(Cc3ccc(Cl)cc3Cl)c2)no1	72.9
Nc1cccnc1Nc1ccc(Cl)cc1	< 0
Nc1nccc2ccc(-c3ccc4nccn4c3)cc12	> 100
CCS(=O)(=O)N(Cc1ccco1)Cc1cc2ccc(C)cc2nc1O	33.5
Clc1ccc(CCNc2cc(-c3ccccc3)nc3ncnn23)cc1	0.487
CCN(CC)C(=O)N1CCN(C)CC1	2.45
CNc1snc(C)c1C(=O)NCCOc1ccc(OC)cc1	< 0
CS(=O)(=O)c1cccc(-c2cnc3[nH]cc(-c4ccc(CCC(=O)O)cc4)c3c2)c1	70.7
NC(=O)c1cc(-c2ccsc2)ccc1OCCOc1ccccc1	9.01
CO[C@H]1/C=C\O[C@@]2(C)Oc3c(C)c(O)c4c(O)c(/c(=C/NN5CCN(C)CC5)c(O)c4c3C2=O)=N\C(=O)/C(C)=C\C=C/[C@H](C)[C@H](O)[C@@H](C)[C@@H](O)[C@@H](C)[C@H](OC(C)=O)[C@@H]1C	38.2
CN1CCN(c2nccc3[nH]c(-c4cccc(F)c4)cc23)CC1	58.4
Nc1nc(N)c2c3c(sc2n1)CN(Cc1ccccc1)CC3	96.8
COc1cc2ncnc(NC3CCN(Cc4ccccc4)CC3)c2cc1OC	95.5
O=C(Nc1cccnc1)c1c(O)c2cccc3c2n(c1=O)CC3	21.1
Cc1nn(C(=O)Nc2cccc(C(F)(F)F)c2)c(C)c1Sc1ncccn1	< 0
Cc1nn(C)cc1C(C)Nc1nncc(-c2ccc(C(F)(F)F)cc2)n1 (stereo not given)	97.4
O=C(NC1=NCCS1)c1sc2cc(F)ccc2c1Cl	4.51
Cc1cc(NCC(C)C)c2[nH]nc(-c3ccccc3)c2n1	94.3
